Here are results for 32 sequences from article PMC5869772, “Quantitative profiling of BATF family proteins/JUNB/IRF hetero-trimers using Spec-seq”.

Holding throughout (test): Spec-seq (EMSA and sequencing of bound and unbound bands); 100 nM BATFx-JUNB, 1 uM dsDNA library, 50 mM K acetate, 20 mM Tris-acetate, 10 mM Mg acetate, 100 ug/ml BSA, pH 7.9, 10% glycerol, 30 min on ice; native 9% PAGE at 4 C; low values mean tight binding
Conditions in all cases: protein: recombinant;recombinant; tags: N-terminal mCherry-TEV, cleaved off;C-terminal 6His; copies: 1;1; dsDNA, one strand shown
(A gel shift assay detects complexes by their altered migration in electrophoresis.)

One experiment concerns the target T1, BATF;JUNB (human;human, UniProt Q16520;P17275 1-125;148-347, |).
T1 sequence 1: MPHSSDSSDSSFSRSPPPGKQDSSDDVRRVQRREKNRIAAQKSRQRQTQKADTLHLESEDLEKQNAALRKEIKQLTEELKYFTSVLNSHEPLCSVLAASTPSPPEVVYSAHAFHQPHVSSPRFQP
T1 sequence 2: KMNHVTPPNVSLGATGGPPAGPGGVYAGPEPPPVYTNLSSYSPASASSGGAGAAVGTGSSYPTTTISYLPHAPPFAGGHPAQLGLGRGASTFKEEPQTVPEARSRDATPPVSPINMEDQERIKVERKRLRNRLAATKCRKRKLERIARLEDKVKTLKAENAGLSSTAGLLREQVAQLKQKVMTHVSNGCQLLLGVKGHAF
In outline:
(§1)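 The protein, at 100 nM, was incubated with 1 μM double-stranded degenerate DNA library for 30 min on ice in NEB Cutsmart buffer with 10% glycerol, then resolved by native 9% PAGE at 4 °C. Excised bound and unbound bands were PCR-barcoded and Illumina-sequenced, and each sequence's relative binding energy in kT is −ln of its bound/unbound read-count ratio.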

The next experiment deals with T2, BATF2 (bZIP);JUNB (human;human, UniProt Q8N1L9;P17275 1-142;148-347, |).
T2 sequence 1: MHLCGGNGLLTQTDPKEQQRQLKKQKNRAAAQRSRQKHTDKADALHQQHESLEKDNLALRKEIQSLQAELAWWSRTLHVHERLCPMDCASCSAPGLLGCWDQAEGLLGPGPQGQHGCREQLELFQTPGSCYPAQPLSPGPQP
T2 sequence 2: T1 sequence 2
In outline:
as §1

The next experiment addresses T3, BATF3;JUNB (human;human, UniProt Q9NR55;P17275 1-127;148-347, |).
T3 sequence 1: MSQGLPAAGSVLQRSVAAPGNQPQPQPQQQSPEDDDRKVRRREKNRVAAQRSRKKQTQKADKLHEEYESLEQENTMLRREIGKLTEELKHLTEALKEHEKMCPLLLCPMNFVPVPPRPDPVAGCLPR
T3 sequence 2: T1 sequence 2
In outline:
as §1

Consider “GATAGTCTCATTTTCACCCCGTGAAATGACTCCTTTGTTCCATTACAGTATCTGT”, for which the figures for the binding signal in the experiment with BATF;JUNB, with BATF2 (bZIP);JUNB and in the experiment with BATF3;JUNB were 0.0649 kT, 0.734 kT and 0.584 kT, respectively.

As for “GATAGTCTCATTTTCACCCCGTGAAATGAGTCTCTTGTTCCATTACAGTATCTGT”, the binding signal was 0.273 kT in the experiment with BATF;JUNB, 1.09 kT in the experiment with BATF2 (bZIP);JUNB and 0.936 kT with BATF3;JUNB.

As for “GATAGTCTCATTTTCACCCCGTGAAATGACGTTATTGTTCCATTACAGTATCTGT”, the values for the binding signal with BATF;JUNB, with BATF2 (bZIP);JUNB and in the experiment with BATF3;JUNB were -0.288 kT, 0.0695 kT and -0.68 kT, respectively.

For “GATAGTCTCATTTTCACCCCGTGAAATGAGTTATTTGTTCCATTACAGTATCTGT”, the binding signal came to 0.153 kT in the experiment with BATF;JUNB, 0.843 kT with BATF2 (bZIP);JUNB and 0.54 kT in the experiment with BATF3;JUNB.

With “GATAGTCTCATTTTCACCCCGTGAAATGAGGCAATTGTTCCATTACAGTATCTGT”, the binding signal amounted to 0.661 kT with BATF;JUNB, 1.12 kT with BATF2 (bZIP);JUNB and 0.808 kT with BATF3;JUNB.

“GATAGTCTCATTTTCACCCCGTGAAATGAGTCTATTGTTCCATTACAGTATCTGT”: the binding signal with BATF;JUNB is -0.119 kT; in the experiment with BATF2 (bZIP);JUNB, 1.33 kT; in the experiment with BATF3;JUNB it was 0.647 kT.

On to “GATAGTCTCATTTTCACCCCGTGAAATGACCCATTTGTTCCATTACAGTATCTGT”, for which the binding signal with BATF;JUNB worked out at 0.311 kT; with BATF2 (bZIP);JUNB it was 0.823 kT; with BATF3;JUNB, 0.67 kT.

Take “GATAGTCTCATTTTCACCCCGTGAAACTAAGTCATTGTTCCATTACAGTATCTGT”: the values for the binding signal with BATF;JUNB, in the experiment with BATF2 (bZIP);JUNB and in the experiment with BATF3;JUNB were -0.15 kT, 0.261 kT and -0.118 kT, respectively.

On to “GATAGTCTCATTTTCACCCCGTGAAACGGAGTCATTGTTCCATTACAGTATCTGT”, for which the binding signal is -0.207 kT with BATF;JUNB, 0.313 kT with BATF2 (bZIP);JUNB and 0.06 kT in the experiment with BATF3;JUNB.

Regarding “GATAGTCTCATTTTCACCCCGTGAAATGAGTCCATTGTTCCATTACAGTATCTGT”, the binding signal with BATF;JUNB was found to be 0.0398 kT; in the experiment with BATF2 (bZIP);JUNB it was 1.1 kT; with BATF3;JUNB, 0.51 kT.

On to “GATAGTCTCATTTTCACCCCGTGAAATGACACATTTGTTCCATTACAGTATCTGT”, for which the values for the binding signal with BATF;JUNB, in the experiment with BATF2 (bZIP);JUNB and in the experiment with BATF3;JUNB were -0.137 kT, 0.424 kT and 0.0792 kT, respectively.

In the case of “GATAGTCTCATTTTCACCCCGTGAAATGACTCAATTGTTCCATTACAGTATCTGT”, the values for the binding signal with BATF;JUNB, with BATF2 (bZIP);JUNB and in the experiment with BATF3;JUNB were -0.531 kT, -0.145 kT and -0.634 kT, respectively.

“GATAGTCTCATTTTCACCCCGTGAAACTGCGTCATTGTTCCATTACAGTATCTGT”: the binding signal is -0.647 kT with BATF;JUNB, -0.164 kT with BATF2 (bZIP);JUNB and -0.774 kT with BATF3;JUNB.

For “GATAGTCTCATTTTCACCCCGTGAAACGACGTCATTGTTCCATTACAGTATCTGT”, the results for the binding signal in the experiment with BATF;JUNB, with BATF2 (bZIP);JUNB and with BATF3;JUNB were -0.501 kT, -0.195 kT and -1.03 kT, respectively.

Take “GATAGTCTCATTTTCACCCCGTGAAAGTGCGTCATTGTTCCATTACAGTATCTGT”: the binding signal with BATF;JUNB was -0.695 kT; with BATF2 (bZIP);JUNB it was -0.267 kT; with BATF3;JUNB it was -0.851 kT.

Regarding “GATAGTCTCATTTTCACCCCGTGAAATGTGTCATTTGTTCCATTACAGTATCTGT”, the values for the binding signal with BATF;JUNB, in the experiment with BATF2 (bZIP);JUNB and with BATF3;JUNB were -0.52 kT, -0.022 kT and -0.44 kT, respectively.

Consider “GATAGTCTCATTTTCACCCCGTGAAATGAGTAAGTTGTTCCATTACAGTATCTGT”, for which the binding signal with BATF;JUNB was -0.362 kT; with BATF2 (bZIP);JUNB, 0.572 kT; with BATF3;JUNB it was 0.139 kT.

As to “GATAGTCTCATTTTCACCCCGTGAAACTTAGTCATTGTTCCATTACAGTATCTGT”, the binding signal was -0.834 kT with BATF;JUNB, -0.172 kT with BATF2 (bZIP);JUNB and -0.762 kT with BATF3;JUNB.

On to “GATAGTCTCATTTTCACCCCGTGAAAGGGAGTCATTGTTCCATTACAGTATCTGT”, for which the binding signal is -0.148 kT with BATF;JUNB, 0.485 kT with BATF2 (bZIP);JUNB and 0.287 kT in the experiment with BATF3;JUNB.

Turning to “GATAGTCTCATTTTCACCCCGTGAAAATCAGTCATTGTTCCATTACAGTATCTGT”, the results for the binding signal with BATF;JUNB, in the experiment with BATF2 (bZIP);JUNB and with BATF3;JUNB were -0.547 kT, 0.0501 kT and -0.272 kT, respectively.

Turning to “GATAGTCTCATTTTCACCCCGTGAAATGAGTCTGTTGTTCCATTACAGTATCTGT”, the results for the binding signal in the experiment with BATF;JUNB, with BATF2 (bZIP);JUNB and with BATF3;JUNB were 0.124 kT, 1.09 kT and 0.723 kT, respectively.

“GATAGTCTCATTTTCACCCCGTGAAATGACTAATTTGTTCCATTACAGTATCTGT”: the binding signal was -0.506 kT with BATF;JUNB, 0.0427 kT with BATF2 (bZIP);JUNB and -0.424 kT with BATF3;JUNB.

On to “GATAGTCTCATTTTCACCCCGTGAAATGACGCAGTTGTTCCATTACAGTATCTGT”, for which the binding signal is -0.301 kT in the experiment with BATF;JUNB, 0.363 kT in the experiment with BATF2 (bZIP);JUNB and -0.216 kT with BATF3;JUNB.

With “GATAGTCTCATTTTCACCCCGTGAAATGACTGAATTGTTCCATTACAGTATCTGT”, the values for the binding signal in the experiment with BATF;JUNB, in the experiment with BATF2 (bZIP);JUNB and in the experiment with BATF3;JUNB were -0.087 kT, 0.382 kT and 0.179 kT, respectively.

Regarding “GATAGTCTCATTTTCACCCCGTGAAACGACTCATTTGTTCCATTACAGTATCTGT”, the binding signal in the experiment with BATF;JUNB is -0.317 kT; with BATF2 (bZIP);JUNB, 0.616 kT; with BATF3;JUNB, 0.267 kT.

For the sequence “GATAGTCTCATTTTCACCCCGTGAAAAGACGTCATTGTTCCATTACAGTATCTGT”, the binding signal with BATF;JUNB is -0.231 kT; with BATF2 (bZIP);JUNB, -0.0139 kT; in the experiment with BATF3;JUNB, -0.682 kT.

Consider “GATAGTCTCATTTTCACCCCGTGAAAGTTAGTCATTGTTCCATTACAGTATCTGT”, for which the binding signal was -0.763 kT with BATF;JUNB, -0.0778 kT in the experiment with BATF2 (bZIP);JUNB and -0.656 kT in the experiment with BATF3;JUNB.

Consider “GATAGTCTCATTTTCACCCCGTGAAATGACTTCATTGTTCCATTACAGTATCTGT”, for which the values for the binding signal with BATF;JUNB, with BATF2 (bZIP);JUNB and in the experiment with BATF3;JUNB were -0.183 kT, 0.172 kT and -0.643 kT, respectively.

“GATAGTCTCATTTTCACCCCGTGAAATGACTAAGTTGTTCCATTACAGTATCTGT”: the binding signal with BATF;JUNB was -0.456 kT; with BATF2 (bZIP);JUNB, 0.286 kT; in the experiment with BATF3;JUNB, -0.104 kT.

In the case of “GATAGTCTCATTTTCACCCCGTGAAATGAGCCACTTGTTCCATTACAGTATCTGT”, the results for the binding signal with BATF;JUNB, with BATF2 (bZIP);JUNB and with BATF3;JUNB were 0.573 kT, 1.34 kT and 1.15 kT, respectively.

For the sequence “GATAGTCTCATTTTCACCCCGTGAAAGTCAGTCATTGTTCCATTACAGTATCTGT”, the binding signal with BATF;JUNB is -0.0489 kT; with BATF2 (bZIP);JUNB it was 0.348 kT; with BATF3;JUNB it was 0.152 kT.

For the sequence “GATAGTCTCATTTTCACCCCGTGAAATTGGGTCATTGTTCCATTACAGTATCTGT”, the binding signal was 0.183 kT with BATF;JUNB, 0.516 kT in the experiment with BATF2 (bZIP);JUNB and -0.0123 kT with BATF3;JUNB.
